Measurements: PubChem BioAssay (NCI)
This is part of a sample that, as a whole, favours compounds with a hit. Of some 83,000 tested, about 20% had one in any assay.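 48-hour exposure, single concentration, 96-well plates; percent growth endpoint where 0 means no net growth. Active: below 10.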 Activity calls are given as the source filed them.

These molecules were tested on U251 CNS (assay: NCI-60 one-dose screen, 48 h (100 = growth as untreated, 0 = no growth, -100 = all killed)). Conditions: 10 µM.
Procedure: Growth inhibition of the U251 human tumor cell line is measured as a screen for anti-cancer activity. Cells are grown in 96 well plates and exposed to the test compound for 48 hours. Compounds are tested at a single concentration, which is 10^-5 M for most compounds. The reported endpoint is percent growth (GI% or GIPRCNT), where numbers from 0 - 100% represent growth inhibition, and numbers from -100% - 0 represent cell death. For example, a value of 40 represents 60% growth inhibition. A value of 0 means no net growth occurred over the course of the experiment. A value of -40 indicates 40% of cells at the beginning of the experiment died by the end of the experiment. A value of -100 means all cells are dead at the end of the experiment.
NCI-60 Human Tumor Cell Lines Screen was performed using the standard one-dose NCI protocol, which is described in more detail at https://dtp.cancer.gov/discovery_development/nci-60/default.htm.
Compounds with GIPRCNT values below 10 were considered active. Activity score was based on GIPRCNT using the following formula: […]
Score is 0 for GIPRCNT values of 100 or above, 50 for GIPRCNT values of 0, and 100 for GIPRCNT values of -100.
`Oc1ccc(N=Nc2ccc(Br)cc2)c(O)c1` was tested, and the growth was 16.8% (inactive). With `CCS(=O)(=O)CCCl` the growth was 102% (inactive). With `C/C(=N/NC(N)=O)c1ccco1` the growth was 96.8% (inactive). With `N#CCc1ccc([N+](=O)[O-])cc1` the growth was 98.5% (inactive). In the case of `CCOC(=O)c1ccc(NC(=S)P(=O)(c2ccccc2)c2ccccc2)cc1`, the growth is reported as 99.2% (inactive). With `CCOC(=O)C(=O)C=P(c1ccccc1)(c1ccccc1)c1ccccc1` the growth was 107% (inactive). For `C[N+](C)=c1ccc2nc3c(cc(Nc4ccccc4)c4ccccc43)oc-2c1`, the growth was 23.4% (inactive). In the case of `O=C(O)CNC(=O)c1ccccc1`, the growth is reported as 96.6% (inactive). `O=C(/C=C/C(=O)c1ccccc1)c1ccccc1` was tested, and the growth was 93.6% (inactive). In the case of `CC(=O)c1sc2c(c1OC(=O)c1ccc(Cl)cc1Cl)c(=O)n(-c1ccccc1)c(=S)n2-c1ccccc1`, the growth is reported as 1.6% (active). For `C=CCNc1ccccc1`, the growth was 106% (inactive). With `Cc1nc2c(ccc3ccccc32)s1` the growth was 99.3% (inactive). With `CCCCCCCCCCC(C)Br` (stereo not given) the growth was 103% (inactive). For `OCC(O)C(O)C(O)C(O)/C=N/O` (stereo not given), the growth was 91% (inactive). With `Cc1cc(NC(=O)CSCC(=O)O)no1` the growth was 101% (inactive). With `CCCNC(=O)c1ccc(S(N)(=O)=O)cc1` the growth was 103% (inactive). `O=C(Cc1nc2ccc([N+](=O)[O-])cc2nc1CC(=O)c1cccnc1)c1cccnc1` was tested, and the growth was 37.7% (inactive). With `O=C(O)C(c1ccccc1)C(O)c1ccccc1` (stereo not given) the growth was 91.9% (inactive). For `Nc1nc(N)c2cc(S(=O)(=O)c3cccc(C(F)(F)F)c3)ccc2n1`, the growth was 32.2% (inactive). With `CCc1ccc(/C(C#N)=C/C=C/c2ccccc2)cc1` the growth was 21.3% (inactive). For `CCCCCCCCCCCCCCCCC1CC(=O)OC1=O` (stereo not given), the growth was 96.4% (inactive). With `CCN(CC)C(=O)/C=C(/C)c1ccccc1` the growth was 105% (inactive). In the case of `COc1cc(CN)ccc1O`, the growth is reported as 96% (inactive). For `OC(c1ccccn1)C(O)c1ccccn1` (stereo not given), the growth was 109% (inactive). `NC(=O)NC(=O)c1ccc(Cl)cc1` was tested, and the growth was 106% (inactive). With `O=C(c1ccccc1)C1CCC1` the growth was 76.1% (inactive). With `c1cc[n+](C2c3ccccc3C([n+]3ccccc3)c3ccccc32)cc1` (stereo not given) the growth was 21.5% (inactive). In the case of `N#Cc1c(N)sc(=S)c2c1CCCC2`, the growth is reported as 107% (inactive). `C/C=C/CC(C)C(O)C1C(=O)NC(CC)C(=O)N(C)CC(=O)N(C)C(CC(C)C)C(=O)NC(C(C)C)C(=O)N(C)C(CC(C)C)C(=O)NC(C)C(=O)NC(C)C(=O)N(C)C(CC(C)C)C(=O)N(C)C(CC(C)C)C(=O)N(C)C(C(C)C)C(=O)N1C` (stereo not given) was tested, and the growth was 29.7% (inactive). For `NC(=S)CN1CCOCC1`, the growth was 102% (inactive). `COc1cc2nc3cc([N+](=O)[O-])ccc3c(Cl)c2cc1OC` was tested, and the growth was 89.1% (inactive). For `CN(C)CCN(C)CC(C)(C)C(=O)/C=C/c1ccc(Cl)cc1`, the growth was -1.73% (active). For `CCCCCCCCCCC1CO1` (stereo not given), the growth was 97.8% (inactive). For `Nc1nc(N)c(N=Nc2ccc(C(=O)O)cc2)c(N)n1`, the growth was 103% (inactive). For `CC(=O)c1ccc2c(ccc3ccccc32)c1`, the growth was 92.1% (inactive). `CCCCN(CCCC)CCCO` was tested, and the growth was 116% (inactive). For `Cc1ccc(CCCC(=O)O)c(C)c1`, the growth was 94.1% (inactive). With `O=C(O)c1cccc([N+](=O)[O-])c1O` the growth was 101% (inactive). With `C=CCNc1nnc(C)s1` the growth was 107% (inactive). With `O=C1C=CC(=O)N1c1ccc(I)cc1Cl` the growth was 99.5% (inactive).
